In the library only some 7.7% were active in any assay of this set; here they are far more common.
TbPYK inhibitor: qHTS of Trypanosoma Brucei Inhibitors; TbPYK enzyme, Kinase-Glo Plus ATP luminescence, 45 min; Potency, µM (highest dose often 76.8 µM), for inactives: top-dose activity, negative = inhibition, actives largely listed as inhibitors; 0.12% of 410,000 active; also: potency is read from the fitted curve at half-maximal effect; nearly all actives have a fitted effect of over 50% in size
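Glycolytic pyruvate kinase of T. brucei was incubated with substrate, test compound and 130 uM ADP for 45 minutes at room temperature. Luminescent Kinase-Glo Plus signal was measured after 10 minutes.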
Sm TGR block: qHTS Assay for the Inhibitors of Schistosoma Mansoni Peroxiredoxins; Schistosoma mansoni thioredoxin glutathione reductase (TGR), Q962Y6; purified TGR, DTNB reduction, TNB absorbance 405 nm; Potency, µM (top dose mostly 114 µM), without a hit: at the highest dose activity change, negative = inhibition, actives largely listed as inhibitors; 3% of 360,000 active; AID 485364, 2010; also: potency is read from the fitted curve at half-maximal effect; nearly all actives have a fitted effect of over 60% in size
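TGR 20 nM + NADPH 100 uM (dispensed conc.), cpd preinc 15 min RT; start with NADPH (500 uM addition) then DTNB (15 mM addition). Kinetic TNB absorbance, 405 nm filter. Four-parameter Hill fit across titration.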
FMDV antiviral: High Throughput Screening for Foot and Mouth Disease Virus Antivirals. 1.2% of 410,000 active. AID 1159524, 2015. Potency, µM (highest dose often 57.9 µM), for the others: top-dose activity change, negative = inhibition, usual class: inhibitors. FMDV antiviral cell-based qHTS; calls by dose curve; tested in HEK293T cells; also: read-out not given here; potency is read from the fitted curve at half-maximal effect; nearly all actives have a fitted effect of over 45% in size
RE007 growth inh: qHTS Assay for Inhibitors of the HIV-1 protein Vpr. 0.21% of 360,000 active. Potency, µM (top dose mostly 92.2 µM), for inactives: at the highest dose activity change, negative = less growth, actives largely listed as inhibitors. S. pombe RE007 Vpr strain, BacTiter-Glo ATP luminescence, 24 h; active = well fitted falling curve with a large enough effect; inconclusive = small, poorly fitted or top-dose-only effect; inactive = no such curve, though single readings can be large or run the other way; also: potency is read from the fitted curve at half-maximal effect; nearly all actives have a fitted effect of over 50% in size
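Fission yeast RE007 carrying one integrated HIV-1 vpr copy, seeded at OD 0.01 in PMG+AL medium with 23 nL pinned compound. Grown 24 h at 30 degrees; viability read by BacTiter-Glo luminescence after 5 min.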
HCMV antiviral: qHTS Assay for inhibitors of the human cytomegalovirus (HCMV); activity change, negative = inhibition, % at 57.5 µM; 4.5% of 410,000 active; HFF cells, HCMV-luciferase reporter, 72 h; stronger effect = lower value; in the data active = activity change below about -60%; inconclusive = no clear call, values can overlap the other calls; inactive = above about -39%
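Human foreskin fibroblasts infected with luciferase-reporter HCMV at MOI 1 PFU/cell, compounds at two doses. Luciferase measured 72 h post infection; normalized to buffer-only basal and Salinomycin (10uM) controls.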
FBPA Giardia inh: qHTS Assay for Inhibitors of Fructose-1,6-bisphosphate Aldolase from Giardia Lamblia | A8B2U2 | purified Giardia FBPA | Potency, µM (top dose mostly 59.6 µM), for the others: top-dose activity, negative = inhibition, actives largely listed as inhibitors | 0.71% of 290,000 active | AID 2451, 2010; also: potency is read from the fitted curve at half-maximal effect; nearly all actives have a fitted effect of over 55% in size
Target sequence (A8B2U2 whole entry, looked up): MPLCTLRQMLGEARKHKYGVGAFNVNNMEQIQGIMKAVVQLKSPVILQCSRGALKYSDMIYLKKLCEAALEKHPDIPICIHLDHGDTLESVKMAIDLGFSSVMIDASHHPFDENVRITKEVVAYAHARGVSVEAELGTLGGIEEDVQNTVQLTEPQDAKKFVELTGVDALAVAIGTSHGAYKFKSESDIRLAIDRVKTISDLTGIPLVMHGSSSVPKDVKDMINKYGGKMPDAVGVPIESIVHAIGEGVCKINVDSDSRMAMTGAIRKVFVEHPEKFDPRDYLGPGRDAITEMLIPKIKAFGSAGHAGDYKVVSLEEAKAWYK
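40 nM FBPA preincubated 10 min at RT with compound (up to 57.5 uM final), then substrate plus GAPDH/TPI/NAD/arsenate coupling and diaphorase/resazurin added. Fluorescence read after 20 min at RT, 525/598 nm.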
Numbers without * were called inactive; ? = inconclusive; / = no result shown; [ ] = dose if it differs, or a comment. Unless noted, calls follow the shape of the dose curve; as a rule, active = well fitted curve in the direction sought with a large enough effect; inconclusive = small, poorly fitted or top-dose-only effect, or another doubt; inactive = no such curve, though single readings can be large; an effect the other way counts as inactive or inconclusive. % is scaled to controls: 0 for no effect and ±100 for the full control effect.

SMILES	TbPYK inhibitor	Sm TGR block	FMDV antiviral	RE007 growth inh	HCMV antiviral	FBPA Giardia inh
Cc1ccc(C(=O)Nc2ccc3nc(SCC(=O)N4CCCc5ccccc54)sc3c2)cc1	-0.9%	4.5%	-16.4%	/	78.4	/
Cc1cc(=O)[nH]c(SCC(=O)Nc2ccc(C(=O)O)cc2)n1	-17.5%	-2.9%	/	-0.9%	-24.4	10.2%
Cc1ccccc1CN1CC2=C(CCN(Cc3ccccc3)C2=O)N2CCN=C12	-6.3%	/	-19.7%	-16.1%	-99.3*	/
COC(=O)[C@@H]1[C@@H](CO)[C@@H]2Cn3c(ccc(Br)c3=O)[C@H]1N2C(=O)CN(C)C	/	/	/	/	18.9	/
COc1cccc(CCNC(=O)C2CCC(=O)N(Cc3cccc(OC)c3)C2)c1 (configuration not stated)	-8.5%	3.7%	-7.6%	6.6%	6.5	3.6%
Cc1ccccc1OCC(=O)Nc1ccc(C(=O)Nc2ccccc2C(=O)O)cc1	-2.3%	?	-0.7%	-5.5%	-69.9*	/
COc1ccc(N2CCN(c3ncnc4scc(-c5ccc(C)cc5)c34)CC2)cc1	1.4%	-0.7%	?	8.6%	-64.1*	1.0%
CCN1CCN(c2nnc(-n3cccc3C(=O)NCc3ccccc3OC)s2)CC1	-0.4%[15.4 µM]	6.4%	3.0%	/	?	/
O=C(c1ccccc1)N1c2nc(-c3ccco3)nn2C2(CCCCC2)[C@@H]2CCCC[C@@H]21	1.8%	?	-7.1%	/	24.3	/
Cc1c(C(=O)NCC(C)(C)CN(C)C)cnn1-c1nccc(-c2ccccc2F)n1	/	/	-3.9%	/	/	/
COc1ccc(/C=C/C(=O)NC(=S)Nc2cc3oc4ccccc4c3cc2OC)cc1	-1.8%	-1.5%	-2.9%	13.3%	-31.8	4.7%
COC(=O)/C=C1\N/C(=N\c2nc(C)cc(C)n2)N(c2ccc(C)c(C)c2)C1=O	4.8%	-22.8%	25.1µM*	32.3%	43.6	?
Cc1cc(NC(=O)CSc2nnnn2-c2ccccc2C)no1	-1.1%	-0.3%	-13.7%	0.7%	-112.8*	/
COc1ccc2cc(C(N)=O)c(=Nc3ccc(C)cc3)oc2c1	0.2%	7.5%	9.8%	8.5%	-83.1*	1.3%
COc1cc(-c2noc(C)c2C#Cc2ccc(N)cc2)cc(OC)c1OC	-13.0%	-14.8%	9.9%	7.9%	-19.2	-3.4%
Cc1ccc(/C=C2\SC(=S)N(Cc3ccccc3)C2=O)o1	-7.0%	?	6.4%	3.7%	?	-19.7%
O=S(=O)(c1ccc(F)cc1)N1CCN(CC(O)COCc2cccs2)CC1 (configuration not stated)	-7.8%	-7.2%	-4.3%	4.6%	39.3	-17.7%
O=C1NC(=O)N(c2ccccc2)C1=O	1.3%	-8.3%	-8.1%	3.5%	-7.9	?
COc1ccc(C(=O)c2c(-c3cccc(C)c3)oc3ccc(N4CCOCC4)cc23)cn1	-6.0%	-17.3%	3.0%	15.8%	-72.7*	7.0%
CCOc1cc(C(Nc2cc(C)ccn2)c2ccc3cccnc3c2O)ccc1OC (configuration not stated)	53.6%	0.282µM*	-18.3%	/	-96.6*	/
Cc1ccc2c(c1)N(C(=O)Nc1cccc(C)c1C)CCO2	2.1%	-3.8%	-18.8%	/	-4.3	/
Cc1ccc(C(=O)N2N=C(c3ccccc3O)CC2c2ccccc2)cc1 (configuration not stated)	-10.8%	9.3%	0.0%	2.0%	11.8	6.8%
COc1cc(/C=C/c2ccc3cccc(OC)c3n2)c(OC(C)=O)c([N+](=O)[O-])c1	1.6%	-1.6%	?	-13.9%	-83.8*	-4.1%
O=C(CC1OC(=O)c2ccccc21)Nc1cccc(S(=O)(=O)N2CCCCCC2)c1 (configuration not stated)	-6.1%	-21.7%	0.0%	8.9%	11.0	/
O=C(COC(=O)c1cc(S(=O)(=O)N2CCOCC2)ccc1F)NCc1ccco1	-4.4%	44.7µM*	-8.3%	-9.0%	16.3	/
Cc1c(C#N)c(N)nc(Cl)c1C#N	2.5%	35.5µM*	?	0.5%	-11.2	1.6%

Screening data from PubChem BioAssay.
